# TWEAK-Fn14 inh = blocks TWEAK-Fn14 interaction in a reporter cell assay. actives 2% (n = 360,000). AID 1159606. inhibition, % at 10 µM. TWEAK-stimulated Fn14 reporter cells, luciferase luminescence, 8 h; in the data active means inhibition above about 50%
# HSP90 inh = HSP90 refolding inhibition in rabbit reticulocyte lysate. inhibition, % at 5.6 µM. actives 0.91% (n = 290,000). luciferase refolding luminescence, 3 h;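 active means inhibition above the screen-wide mean plus 3 SD, computed separately per campaign, cut at about 16% in these data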;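 further: inhibitors lower the luminescence because luciferase stays unfolded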
# LGR2 antag = blocks bursicon-induced cAMP signaling via Drosophila LGR2; HEK293 LGR2, CRE-luciferase, bursicon-stimulated, 4 h; inhibition, % at 9.99 µM; actives 0.35% (n = 380,000);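 active means drop in luminescence signal, shown as inhibition above about 50% in the replicate tests, limit read from the data, passing the limit was not always enough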;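 further: agonist challenge used bursicon conditioned medium at about half maximal strength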
# TROY NFkB inh = blocks TROY-dependent signaling in reporter cells; Q293 LMP1-TROYcd NF-kB luciferase reporter, 4 h; inhibition, % at 10 µM; actives 0.98% (n = 360,000); AID 1347056;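 active means compounds whose plate-normalised and pattern-corrected inhibition of the luciferase reporter signal at the single screening dose is 50% or more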
# A number is an active result; 0 = inactive; ? = inconclusive; - = not tested or not shown. This is a sample that favours compounds with a hit; in the whole collection about 2.2% have one here.
SMILES,TWEAK-Fn14 inh,HSP90 inh,LGR2 antag,TROY NFkB inh
O=S(=O)(N[C@H]1CC[C@@H](CCn2cc(-c3cccnc3)nn2)O[C@@H]1CO)c1ccc(F)cc1,-,-,0,-
COc1ccc(N=Nc2ccc(O)c3ncccc23)cc1,0,0,0,0
Oc1ccc(/C=C/c2ccc3ccccc3n2)cc1,92,24,96,74
C[C@H]1CN([C@@H](C)CO)C(=O)c2cc(C3=CCCCC3)cnc2O[C@@H]1CN(C)Cc1ccccc1F,-,-,0,-
CCCN1[C@@H]2c3ccc(-c4ccccc4)c(=O)n3C[C@@H]2[C@@H](CO)[C@@H]1C(=O)NCCc1cn(C)cn1,-,-,0,-
Cc1ccc(C(=O)Nc2ccc(N3CCCCC3)cc2)cc1,0,-,-,0
CC(NC(=O)CSc1nc2ccc(N)cc2s1)c1ccccc1 (stereo unspecified),0,0,-,52
CCC(C(=O)NC(C)CCc1ccco1)n1nc(C)n2c(cc3occc32)c1=O (stereo unspecified),0,0,-,0
CC=Cc1ccc2n(c1=O)C[C@@H]1[C@@H](CO)[C@H](C(=O)NCCc3ccncc3)N(Cc3cncnc3)[C@H]21 (mixture of isomers),-,-,0,-
CCCc1nnc(NC(=O)C(=O)NCCN(CC)CC)s1,0,0,-,54.1
Fc1ccc(NC(=S)NCc2ccccc2)cc1,107,0,0,0
CN(C)CCCNC(=O)C[C@H]1CC[C@@H]2[C@@H](COc3ccc(NC(=O)c4cccc(F)c4)cc3C(=O)N2C)O1,-,-,0,-
CCc1nnc(NC(=O)CCC(=O)N2CCN(C3c4ccccc4-c4ccccc43)CC2)s1,70,0,0,78
c1nc(C2CCCCC2)cc2cc3c(cc12)OCO3,0,-,0,0
O=C1/C(=C/c2cccc(Br)c2)SC(=S)N1CCC(=O)N(CCO)c1ccccc1,86,0,?,0
CC1(C(=O)Nc2ccc3c(c2)OCCO3)CCN1C(=O)C1(c2ccc(Cl)cc2)CC1 (stereo unspecified),59,-,0,0
CC[n+]1c(/C=C/c2c[nH]c3ccccc23)ccc2cc(C)ccc21,-,0,108,-
c1ccc(-n2nnnc2-n2cnc3ccccc32)cc1,54,0,0,0
C[C@H]1CN([C@@H](C)CO)S(=O)(=O)c2ccc(-c3ccccc3)cc2O[C@H]1CN(C)Cc1ccccn1,-,-,0,-
CN1C(=O)N(C)c2ccc(C=O)c3cccc1c23,0,0,0,0
O=C(C=Cc1ccccc1)CC(c1ccccc1)N1CCOCC1 (stereo unspecified),92,-,0,0
COc1cc(C(=O)Oc2cccc(Nc3ncnc4ccccc34)c2)cc(OC)c1OC,99.3,0,85.4,78.5
CCCCN(C)C(=O)CCC(=O)NNc1nc2ccccc2c2nc(C)nn12,76.1,0,0,0
COCCN(C(=O)c1csnn1)C(C(=O)NC1CCCC1)c1ccccc1F (stereo unspecified),66,0,0,0
COc1cccc(CNc2nc3cc(-c4ccccc4C)sc3c(=O)n2C)c1OC,0,-,0,0
SMILES,TWEAK-Fn14 inh,HSP90 inh,LGR2 antag,TROY NFkB inh
O=C1c2ccccc2C(=O)C1c1ccnc2ccccc12,100,0,-,0
CC(=O)c1ccc(NS(=O)(=O)Cc2ccccc2)cc1,0,0,0,0
COc1ccc(-c2csc(N3C(=O)CNC3=S)n2)cc1,61,0,0,0
CCOC(=O)c1c(C)[nH]c(C2=NNC(=Nc3ccccc3OC)SC2)c1C,51,0,0,0
CC(C)Nc1ncnc2ccc(Br)cc12,78,0,0,0
O=C(c1ccncc1)N1CCc2ccccc2C1,0,0,0,0
Cc1noc(/C=C/c2ccccn2)c1[N+](=O)[O-],56,0,0,0
CCCNC(=O)Nc1ccc2c(c1)C(=O)N(C)C[C@H](OC)[C@@H](C)CN(C(C)=O)[C@H](C)CO2,-,-,0,-
COc1ccc2nc(C)cc(N/N=C/c3ccccc3)c2c1,0,-,-,0
C[C@H]1CN([C@@H](C)CO)C(=O)c2cc(C#CCc3ccccc3)cnc2O[C@H]1CN(C)Cc1cccnc1,-,-,0,-
CCn1c(C)nc2cc(C(=O)NNC(=S)Nc3ccc(Cl)cc3)ccc21,0,0,0,0
Cc1ccc(O)c(-c2[nH]ncc2C(=O)c2ccc(Br)cc2)c1,0,0,0,65.0
CC(=O)N(CN1C(=O)CCC1=O)c1ccc(Cl)c(Cl)c1,73,0,0,58
N#CC1=C2N=C(N)c3c(sc4c3CCCCC4)N2C2=C(C(=O)CCC2)C1c1ccccc1 (stereo unspecified),0,0,-,54
COc1cccc2c1C(CCCC(=O)O)CCC2 (stereo unspecified),0,-,0,0
Nc1cc2c(cc1[N+](=O)[O-])-c1ccccc1C2=NO,72,-,0,0
